BCLXL inh: Bcl-xL (human) inhibition. GST-Bcl-xL / FITC-Bim BH3 peptide fluorescence polarization. inhibition, % at 10.9 µM. 320,000 compounds, 0.7% hits. AID 2129;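 active means inhibition above the mean of all tested compounds plus 3 SD, cutoff set per campaign, cut at about 30% in these data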;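 further: inhibitors lower millipolarization by displacing the labeled peptide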
MCL1-BIM inh: inhibitors of human MCL1 binding to BIM-BH3 peptide; Q07820; GST-MCL1 / FITC-Bim-BH3 fluorescence polarization; inhibition, % at 10.9 µM; 320,000 compounds, 0.68% hits; AID 2057;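 active means inhibition above the mean inhibition of all tested compounds plus 3 SD, set per campaign, cut at about 40% in these data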;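 further: higher means more loss of mP so more displacement of Bim peptide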
eLon inh: inhibits E. coli Lon protease. P0A9M0. AID 602123. inhibition, % at 7.94 µM. purified E. coli Lon protease, fluorescence polarization. 360,000 compounds, 0.42% hits; in the data active means inhibition above about 13%, passing the limit was not always enough
Target sequence (P0A9M0 whole entry, looked up): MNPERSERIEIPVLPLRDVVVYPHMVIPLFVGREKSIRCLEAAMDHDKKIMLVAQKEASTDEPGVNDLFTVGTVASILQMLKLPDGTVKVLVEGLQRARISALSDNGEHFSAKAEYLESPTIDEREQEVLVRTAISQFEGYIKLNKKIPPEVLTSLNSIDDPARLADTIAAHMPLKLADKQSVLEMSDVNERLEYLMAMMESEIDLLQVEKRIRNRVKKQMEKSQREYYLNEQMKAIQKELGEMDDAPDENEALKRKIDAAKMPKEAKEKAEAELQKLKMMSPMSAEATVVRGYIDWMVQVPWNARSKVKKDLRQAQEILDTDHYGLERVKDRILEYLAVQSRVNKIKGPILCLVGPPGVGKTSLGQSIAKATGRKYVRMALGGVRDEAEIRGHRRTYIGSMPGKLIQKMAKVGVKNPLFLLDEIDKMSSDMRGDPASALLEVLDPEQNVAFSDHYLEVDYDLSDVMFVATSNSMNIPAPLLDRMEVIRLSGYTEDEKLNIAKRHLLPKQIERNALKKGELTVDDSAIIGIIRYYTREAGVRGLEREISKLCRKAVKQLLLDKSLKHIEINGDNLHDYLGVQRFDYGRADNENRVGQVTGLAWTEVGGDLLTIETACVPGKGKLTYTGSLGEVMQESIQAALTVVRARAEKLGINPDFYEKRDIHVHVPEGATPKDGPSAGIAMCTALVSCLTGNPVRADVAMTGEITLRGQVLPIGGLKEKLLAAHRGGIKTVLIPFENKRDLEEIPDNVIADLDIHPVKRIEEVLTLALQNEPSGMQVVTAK
GLD-1 RNA inh: GLD-1-TGE RNA interaction inhibition (C. elegans). Q17339. purified GLD-1 + fluorescein TGE RNA, fluorescence polarization. inhibition, % at 5.96 µM. 320,000 compounds, 0.44% hits;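 active means percent inhibition above a per-plate cutoff, the plate mean of test compounds plus 3 SD, cut at about 30% in these data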
EBV gp42 block: EBV gp42 inhibition. inhibition, % (tested at 21.74 µM). 220,000 compounds, 0.42% hits. Fluorescence polarization binding assay, mP read-out; in the data active means inhibition above about 50%
MEX-5 binding: C. elegans MEX-5 TCR-2 RNA binding activity; MEX-5/FITC-TCR2 RNA binding, fluorescence polarization; stronger effect = lower value; Q9XUB2; activity score (negative = inhibition of binding), % at 10 µM; 300,000 compounds, 0.38% hits;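 active means inhibition past about -25% in most replicates, and total fluorescence under double the plate's negative control median, limit read from the data; inconclusive means replicates evenly split on the limit, or fluorescence at least double controls; inactive means too little inhibition in most replicates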
Bcl-xL conf: Bcl-xL (human) inhibition, MCL1 counter-screen confirmation. shares compounds with MCL1-BIM inh. GST-Bcl-xL / FITC-Bim BH3 peptide FP binding. inhibition, % at 10.9 µM. 1,700 compounds, 54% hits. AID 2166;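 active means inhibition above a cutoff equal to the mean inhibition of all tested compounds plus 3 SD, cut at about 30% in these data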
MCL1 BIM confirm: confirmation of human MCL1 and BIM-BH3 interaction inhibitors. inhibition, % at 10.9 µM. GST-MCL1 / FITC-Bim-BH3 fluorescence polarization. shares compounds with MCL1-BIM inh. 1,700 compounds, 61% hits;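 active means inhibition above the average of all tested compounds plus 3 SD, cut at about 40% in these data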
A number is an active result; - = inactive; ? = inconclusive; . = no result given; + = active, no number. Rows were chosen to be rich in hits. Some 1.4% of all compounds tested hit in one or more screens of this group.

SMILES | BCLXL inh | MCL1-BIM inh | eLon inh | GLD-1 RNA inh | EBV gp42 block | MEX-5 binding | Bcl-xL conf | MCL1 BIM confirm
CCOC(=O)C(C(=O)OCC)c1cc(Br)c2noc3c2c1C(=O)c1ccccc1-3 | 176.2 | 195.6 | - | 170.7 | 133.0 | -31.8 | 145.3 | 148.2
O=C(N/N=C1\C(=O)c2cccc3cccc1c23)c1ccc(O)cc1 | - | - | - | - | - | - | . | .
CN(C)c1ccc(NC2=C(Cl)C(=O)c3ccccc3C2=O)cc1 | - | 41 | - | - | - | - | 32 | -
CCOC(=O)NC1(Nc2ccc(C)cc2)Oc2ccccc2O1 | - | 58.0 | - | - | - | - | 41.1 | 46.0
COc1cccc(C(=O)N(c2ccc(OC)cc2OC)C2C=CS(=O)(=O)C2)c1 (stereo not given) | 61 | 54 | - | - | - | - | - | -
CC(C)(C)OC[C@H](NC(=O)c1[nH]cnc1C(=O)Nc1ccccc1F)C(=O)OC(C)(C)C | . | . | - | . | . | . | . | .
CC(=O)c1c(C)oc2c1C(=O)c1ccccc1C2=O | - | - | - | - | - | - | . | .
COc1cccc2c(SCC(=O)N/N=C/c3ccc(O)c(O)c3)cc(C)nc12 | - | 42.6 | - | - | - | - | 36.3 | 71.9
O=S(=O)(c1ccccc1)[C@@]1(c2ccc(Br)cc2)C[C@@H]2ON=C(c3ccccc3)[C@@H]2C1 | - | - | - | - | . | - | . | .
CC1(C)C(/C=C/C=C/C=C/C=C2\N(CCCCS(=O)(=O)O)c3ccc4ccccc4c3C2(C)C)=[N+](CCCCS(=O)(=O)[O-])c2ccc3ccccc3c21 | 85 | 90 | - | - | . | . | 68 | 74
COc1ccc(CN2CCN(c3ccccc3OC)CC2)c(OC)c1 | - | - | - | - | . | - | . | .
O=[N+]([O-])c1cc(CN2CCN(c3cccc(C(F)(F)F)c3)CC2)c2cccnc2c1O | - | - | . | - | - | - | . | .
CC1(O)C(=O)C=C2C=C(c3ccsc3)OC=C2C1=O (stereo not given) | - | 51.8 | . | - | . | - | 33.4 | 73.3
COc1ccc(-c2cc(=O)oc3c(O)c(O)ccc23)cc1 | - | 68.4 | - | - | . | - | 72.5 | 93.5
Cc1cc(C)[n+](-c2ccc(Oc3ccccc3)c(S(=O)(=O)[O-])c2)[nH]1 | - | - | - | - | - | - | . | .
CSc1nc(NCCOCCO)c2sc3nc(-c4ccco4)c4c(c3c2n1)CCC4 | - | 69 | - | - | - | - | - | 67
CC1(c2nnc(Cc3ccccc3)o2)CC(c2ccccc2[N+](=O)[O-])=NO1 (stereo not given) | - | - | - | - | . | - | . | .
Nc1ccc(C(=O)N2CCN(S(=O)(=O)c3ccc(Br)cc3)CC2)cc1[N+](=O)[O-] | - | - | - | - | . | - | . | .
CC(C)CN(C(=O)C1=NN(c2ccccc2)C(=O)CC1)c1c(N)n(Cc2ccccc2)c(=O)[nH]c1=O | - | - | - | - | . | . | . | .
O=C(CCC(=O)Nc1ccccc1Cl)NNC(=S)Nc1ccccc1C(F)(F)F | - | - | - | - | . | - | . | .
O=[N+]([O-])c1nn(-c2ccc3c(c2)OCCO3)n(O)c1=NCc1ccccc1Cl | 42 | 54 | - | - | - | - | - | -
O=[N+]([O-])c1ccc(/C=C/C2=NN(c3ccccc3)C(c3ccco3)C2)cc1 (stereo not given) | 67.1 | 66.9 | - | - | - | . | 93.0 | 109.3
CCN(CC)c1ccc(/C=C/C(=O)c2ccc(Br)cc2)cc1 | 58 | 61 | - | 76 | + | -51 | 62 | 63
C=CCn1c(SCC(=O)Nc2ccc3c(c2)CCC3)nc2ccccc2c1=O | - | + | - | - | - | - | - | -
COc1ccc(CCN(C)CC(O)COc2ccc(C(C)=O)cc2OC)cc1OC (stereo not given) | - | - | - | - | . | - | . | .
SMILES | BCLXL inh | MCL1-BIM inh | eLon inh | GLD-1 RNA inh | EBV gp42 block | MEX-5 binding | Bcl-xL conf | MCL1 BIM confirm
CCCc1cc(=O)oc2cc(C)cc(OC(C)C(=O)NCC(O)c3ccccc3)c12 (stereo not given) | - | - | - | - | . | - | . | .
CC(=O)Nc1ccc(NC(=O)C2CCCN2C(=O)Nc2ccc(F)cc2)cc1 (stereo not given) | - | - | - | - | . | - | . | .
CC1(c2ccc3noc(-c4ccc(F)cc4)c3c2)OCCO1 | 73.9 | 83.3 | - | 88.8 | 86.2 | - | 77.8 | 111.3
COC(=O)c1sc2cc(=O)n(-c3cccc(C(F)(F)F)c3)nc2c1O | - | - | - | - | - | - | . | .
CCN(CC)c1ccc(/C=C(\C#N)C(=O)NCc2ccco2)cc1 | - | - | . | - | - | . | . | .
COc1ccc(Br)cc1C1=CC(=O)C[C@H](c2ccc(F)cc2)C1 | . | . | - | . | . | . | . | .
CCn1c(/C=C/c2cc[n+](C)cc2)nc2ccccc21 | 74 | 75 | - | - | . | - | 65 | 65
O=C(CSc1ccc(F)cc1)NCCSc1ccccc1 | - | - | - | - | - | - | . | .
CC1(C(=O)NNC(=O)c2ccc(=O)oc2)CC1Br (stereo not given) | 37.2 | 57.6 | - | - | - | - | 40.6 | 51.6
Cc1nn(-c2ccccc2)c(N2CCCC2)c1/C=N/O | - | - | - | - | - | - | . | .
O=C(O)c1ccc(N=Nc2c(O)ccc3ncccc23)cc1 | - | 51 | - | - | . | - | 40 | 59
COCCN(C(=O)COC(=O)c1c(C)nn(-c2ccccc2)c1C)c1c(N)n(Cc2ccccc2)c(=O)[nH]c1=O | . | . | - | . | . | . | . | .
N#Cc1c(-c2ccco2)cc(-c2ccccn2)nc1N | - | 43 | - | - | - | - | - | -
Cc1cc(=O)c2c([nH]1)c(C)cc1[nH]c(C)c(C)c12 | 101 | 100 | - | 68 | . | . | - | -
Cc1ccccc1NC(=S)NCc1ccc2[nH]c3c(c2c1)CCCC3 | - | - | - | - | - | - | . | .
Cc1ccc(-c2c3c([nH]c(=S)c2C#N)CCCC3)o1 | - | 43.1 | - | - | - | - | - | -
Nc1c(C(=O)C2CC2)sc2nc(-c3cccs3)cc(C(F)(F)F)c12 | - | 72 | - | - | - | ? | - | -
CCOC(=O)CNc1c(-c2ccc(Cl)cc2)nc2cnccn12 | - | - | - | - | - | - | . | .
NS(=O)(=O)c1ccc(CNC(=O)c2cc(-c3cccnc3)nc3ccc(Br)cc23)cc1 | - | 51.0 | - | - | . | - | - | -
Cc1c(NCc2cc(Cl)cc(Cl)c2O)c(=O)n(-c2ccccc2)n1C | - | - | - | - | - | - | . | .
O=C(O)CCCCC1CCSS1 (stereo not given) | - | 102 | - | - | 102 | ? | - | 104
CC(C)C1Cc2c(C#N)c(N)sc(=S)c2CO1 (stereo not given) | 67 | 64 | - | 66 | - | - | - | -

Screening results deposited in PubChem BioAssay by several laboratories.
